The values that follow come from article PMC5700166.

Positions count from the first letter of the chain named.

What all share (test): protein-binding microarray (PBM); PBM: ~300 nM protein, 6 mM HEPES pH 7.8, 80 mM KCl, 0.5 mM EDTA, 0.5 mM EGTA, 6% glycerol, 35 ng/ul poly-dIdC, 1% milk, 1 h, room temperature; Ap Aiptasia and Nv Nematostella (sea anemones) / Co Capsaspora / Aq Amphimedon (sponge) / Dm Drosophila / Hu human; RHD is the Rel homology domain; high values mean tight binding
Holding throughout (settings): dsDNA, one strand shown

The target of assay [1] is T1, GST-Ap-NF-kB RHD (Exaiptasia pallida (Aiptasia), UniProt A0A913YAJ5 2-422).
T1 sequence: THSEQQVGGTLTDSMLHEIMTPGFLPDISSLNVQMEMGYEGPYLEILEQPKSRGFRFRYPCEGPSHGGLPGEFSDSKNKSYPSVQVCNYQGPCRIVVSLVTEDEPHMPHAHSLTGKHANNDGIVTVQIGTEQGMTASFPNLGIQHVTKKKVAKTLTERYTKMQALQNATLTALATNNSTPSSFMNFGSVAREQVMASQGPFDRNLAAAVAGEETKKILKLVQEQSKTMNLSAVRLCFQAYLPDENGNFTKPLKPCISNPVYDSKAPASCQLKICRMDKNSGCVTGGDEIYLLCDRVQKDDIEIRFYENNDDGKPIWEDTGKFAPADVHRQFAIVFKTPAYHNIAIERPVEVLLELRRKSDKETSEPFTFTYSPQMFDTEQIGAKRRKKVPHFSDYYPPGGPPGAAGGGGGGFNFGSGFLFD

Assay [2] concerns the target T2, GST-Nv-NF-kB (Cys allele) (Nematostella vectensis, UniProt E5G601 2-411).
T2 sequence: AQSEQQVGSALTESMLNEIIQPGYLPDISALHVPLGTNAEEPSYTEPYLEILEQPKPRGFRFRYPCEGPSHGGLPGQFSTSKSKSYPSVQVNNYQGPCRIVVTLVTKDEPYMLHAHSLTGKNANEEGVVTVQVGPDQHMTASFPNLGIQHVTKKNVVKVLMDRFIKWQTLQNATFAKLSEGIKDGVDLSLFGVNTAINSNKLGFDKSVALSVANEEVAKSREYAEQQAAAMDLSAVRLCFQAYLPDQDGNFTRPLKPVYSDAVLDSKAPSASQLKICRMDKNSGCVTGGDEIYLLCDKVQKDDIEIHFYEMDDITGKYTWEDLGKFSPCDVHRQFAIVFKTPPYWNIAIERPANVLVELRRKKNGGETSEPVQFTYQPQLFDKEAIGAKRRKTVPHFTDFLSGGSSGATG

The target in assay [3] is T3, GST-Nv-NF-kB (Ser allele) (Nematostella vectensis, UniProt A7UNT2 2-411).
T3 sequence: T2 sequence with Q21R, C66S, S207N, E215Q, V217A, E225K, A268E, D399E

The target of assay [4] is T4, GST-Co-NF-kB (Capsaspora owczarzaki, UniProt F1ARL5 200-546).
T4 sequence: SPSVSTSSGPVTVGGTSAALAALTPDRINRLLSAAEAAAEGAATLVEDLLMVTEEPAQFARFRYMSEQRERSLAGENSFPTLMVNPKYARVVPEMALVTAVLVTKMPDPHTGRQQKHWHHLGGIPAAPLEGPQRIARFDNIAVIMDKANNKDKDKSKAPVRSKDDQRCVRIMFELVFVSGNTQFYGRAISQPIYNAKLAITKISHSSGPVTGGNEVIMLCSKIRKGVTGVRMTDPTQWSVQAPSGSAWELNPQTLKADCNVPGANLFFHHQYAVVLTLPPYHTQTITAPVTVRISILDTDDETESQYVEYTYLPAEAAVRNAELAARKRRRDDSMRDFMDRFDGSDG

For assay [5], the target named is T5, GST-Dm-Relish (Drosophila melanogaster, UniProt Q94527 99-473).
T5 sequence: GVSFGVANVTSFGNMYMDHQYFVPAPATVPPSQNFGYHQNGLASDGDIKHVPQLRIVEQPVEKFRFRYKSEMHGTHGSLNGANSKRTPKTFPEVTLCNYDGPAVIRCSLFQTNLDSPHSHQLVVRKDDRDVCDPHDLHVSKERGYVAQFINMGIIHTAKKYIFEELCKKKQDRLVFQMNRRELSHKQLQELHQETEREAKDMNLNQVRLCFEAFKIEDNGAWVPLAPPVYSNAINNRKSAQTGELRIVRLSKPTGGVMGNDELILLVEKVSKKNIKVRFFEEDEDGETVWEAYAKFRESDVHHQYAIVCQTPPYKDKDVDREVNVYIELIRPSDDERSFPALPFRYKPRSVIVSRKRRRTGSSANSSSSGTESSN

Assay [6] has as its target T6, GST-Aq-NF-kB (Amphimedon queenslandica, UniProt A9Y5G7 2-389).
T6 sequence: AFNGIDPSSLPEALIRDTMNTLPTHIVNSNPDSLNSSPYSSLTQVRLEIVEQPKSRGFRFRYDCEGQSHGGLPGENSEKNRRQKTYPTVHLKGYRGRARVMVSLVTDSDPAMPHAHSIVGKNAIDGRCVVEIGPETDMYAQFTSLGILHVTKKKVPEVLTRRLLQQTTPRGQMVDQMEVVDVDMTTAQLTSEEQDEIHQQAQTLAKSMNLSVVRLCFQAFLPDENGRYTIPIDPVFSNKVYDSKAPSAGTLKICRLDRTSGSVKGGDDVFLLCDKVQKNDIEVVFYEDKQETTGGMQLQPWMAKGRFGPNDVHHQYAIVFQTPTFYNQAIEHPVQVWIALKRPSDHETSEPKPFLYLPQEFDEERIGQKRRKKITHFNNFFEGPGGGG

The target in assay [7] is GST-Hu-p50 (Homo sapiens, UniProt P19838 7-356).
GST-Hu-p50, sequence (P19838 7-356): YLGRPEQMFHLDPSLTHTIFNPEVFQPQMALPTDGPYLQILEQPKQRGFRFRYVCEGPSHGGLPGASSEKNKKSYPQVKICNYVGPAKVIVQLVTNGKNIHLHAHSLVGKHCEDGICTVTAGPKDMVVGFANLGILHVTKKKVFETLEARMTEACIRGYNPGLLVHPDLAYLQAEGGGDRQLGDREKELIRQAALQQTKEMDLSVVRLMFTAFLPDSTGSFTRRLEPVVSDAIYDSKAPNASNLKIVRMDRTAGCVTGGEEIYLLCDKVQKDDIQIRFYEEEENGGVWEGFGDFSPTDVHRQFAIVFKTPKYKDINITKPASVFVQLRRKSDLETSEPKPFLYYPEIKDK

Regarding “CCGATTAACATCAGGGGATAACCTGATGTTAATCGGGTCTTGATTCGCTTGACGCTGCTG”, the binding signal amounted to 6.14 z-score in assay [1]; 6.28 z-score in assay [2]; 6.92 z-score in assay [3]; 3.7 z-score in assay [4]; 7.51 z-score in assay [5]; 7.32 z-score in assay [6]. In assay [7], this sequence came in with a binding signal of 4.93 z-score.

For “CCGATTAACATCAGGGGAGTCCATGATGTTAATCGGGTCTTGATTCGCTTGACGCTGCTG”, the binding signal in assay [1] amounted to 6.16 z-score; in assay [2] it was 3.64 z-score; in assay [3], 4.15 z-score; in assay [4], 3.05 z-score; in assay [5] it was 6.79 z-score; in assay [6], 4.34 z-score. Besides, the binding signal in assay [7] stood at 3.32 z-score.

On to “CCGATTAACATCATGAATTCCCATGATGTTAATCGGGTCTTGATTCGCTTGACGCTGCTG”, for which the binding signal in assay [1] amounted to 1.57 z-score; in assay [2], 3.03 z-score; in assay [3] it was 3.14 z-score; in assay [4], 2.17 z-score; in assay [5], 3.29 z-score; in assay [6], 2.61 z-score. Moreover, in assay [7], the binding signal came out at 2.73 z-score.

Turning to “CCGATTAACATCAGGGGAAACTATGATGTTAATCGGGTCTTGATTCGCTTGACGCTGCTG”, the binding signal in assay [1] was 6.82 z-score; in assay [2], 7.81 z-score; in assay [3], 10.9 z-score; in assay [4] it was 9.61 z-score; in assay [5] it was 3.46 z-score; in assay [6], 5.53 z-score. Also, the binding signal in assay [7] stood at 6.14 z-score.

Turning to “CCGATTAACATCAAGATTCCCCTTGATGTTAATCGGGTCTTGATTCGCTTGACGCTGCTG”, the binding signal stood at 7.59 z-score in assay [1]; 10 z-score in assay [2]; 10.8 z-score in assay [3]; 5.46 z-score in assay [4]; 6.62 z-score in assay [5]; 6.39 z-score in assay [6]. For the same sequence, in assay [7], the binding signal amounted to 7.18 z-score.

For “CCGATTAACATCAGGGGGAAAAATGATGTTAATCGGGTCTTGATTCGCTTGACGCTGCTG”, the binding signal in assay [1] amounted to 6.66 z-score; in assay [2], 7.33 z-score; in assay [3] it was 9.96 z-score; in assay [4], 11.6 z-score; in assay [5], 4.64 z-score; in assay [6], 5.88 z-score. Besides, the binding signal in assay [7] turned out to be 7.07 z-score.

On to “CCGATTAACATCAGGCCTTTCCCTGATGTTAATCGGGTCTTGATTCGCTTGACGCTGCTG”, for which the binding signal in assay [1] was determined as 2.77 z-score; in assay [2] it was 4.72 z-score; in assay [3], 2.62 z-score; in assay [4], 1.36 z-score; in assay [5] it was 5.87 z-score; in assay [6], 6.74 z-score. In assay [7], this sequence returned a binding signal of 3.53 z-score.

In the case of “CCGATTAACATCAACATTACCCCTGATGTTAATCGGGTCTTGATTCGCTTGACGCTGCTG”, the binding signal in assay [1] amounted to 2.39 z-score; in assay [2] it was 2.88 z-score; in assay [3] it was 3.43 z-score; in assay [4], 4.07 z-score; in assay [5], 1.42 z-score; in assay [6], 2.86 z-score. The binding signal in assay [7] was determined as 3.24 z-score.

As for “CCGATTAACATCAAGTTTTTCCCTGATGTTAATCGGGTCTTGATTCGCTTGACGCTGCTG”, the binding signal in assay [1] worked out at 4.35 z-score; in assay [2], 5.43 z-score; in assay [3], 7.41 z-score; in assay [4], 5.3 z-score; in assay [5], 5.12 z-score; in assay [6] it was 5.1 z-score. Moreover, the binding signal in assay [7] came to 4.44 z-score.

In the case of “CCGATTAACATCAGGGAGTCCCCTGATGTTAATCGGGTCTTGATTCGCTTGACGCTGCTG”, the binding signal in assay [1] is 10.9 z-score; in assay [2] it was 8.88 z-score; in assay [3] it was 7.04 z-score; in assay [4] it was 4.05 z-score; in assay [5], 10.7 z-score; in assay [6] it was 9.35 z-score. Moreover, in assay [7], the binding signal amounted to 6.52 z-score.

In the case of “CCGATTAACATCAGAGATTCCCCTGATGTTAATCGGGTCTTGATTCGCTTGACGCTGCTG”, the binding signal was 8.42 z-score in assay [1]; 9.61 z-score in assay [2]; 10.1 z-score in assay [3]; 6.66 z-score in assay [4]; 6.36 z-score in assay [5]; 7.04 z-score in assay [6]. In addition, the binding signal in assay [7] came out at 6.76 z-score.

With “CCGATTAACATCAACATTCCCCCTGATGTTAATCGGGTCTTGATTCGCTTGACGCTGCTG”, the binding signal came out at 7.55 z-score in assay [1]; 8.25 z-score in assay [2]; 8.8 z-score in assay [3]; 9.34 z-score in assay [4]; 4.3 z-score in assay [5]; 6.29 z-score in assay [6]. The sequence also gave a binding signal in assay [7] of 6.48 z-score.
